# Test results: PubChem BioAssay (Tox21)
# Records with an inconclusive call do not appear. Entries that show only a call come without a potency. The source made the active and inactive calls. Unless noted, calls come from the whole dose curve; as a rule, active = well fitted curve in the direction sought with a large enough effect in the repeat runs; inconclusive = weak or mixed curves; inactive = no such curve, though single readings can be large; an effect the other way counts as inactive or inconclusive.
# Assays:
# [1] = qHTS assay to identify small molecule agonists of the vitamin D receptor (VDR) signaling pathway - cell viability counter screen (AID 743224); note: nearly all actives have a fitted effect of over 50% in size; note: potency is the fitted concentration of half-maximal effect
# Procedure, shortened: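 VDR-bla cells were preincubated 4 h at 37C/5% CO2, then exposed to compounds for 16 h. After the 2 h room-temperature bla FRET read, CellTiter-Glo was added to the same wells and luminescence read after 30 min.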
# [2] = qHTS assay to identify small molecule agonists of the NFkB signaling pathway - cell viability counter screen (AID 1159515; calls by dose curve; note: nearly all actives have a fitted effect of over 55% in size; note: potency is the fitted concentration of half-maximal effect)
# Procedure, shortened: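 NFkB-bla ME-180 cells, 2,000/well, were plated overnight at 37 C, 5% CO2, then exposed to compounds in DMSO for 5 hr. After the bla FRET read, CellTiter-Glo was added to the same wells; luminescence was read after 30 min at room temperature.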
# [3] = qHTS assay to identify small molecule agonists of the endoplasmic reticulum stress response signaling pathway - cell viability counter screen (AID 1159517; calls by dose curve; note: nearly all actives have a fitted effect of over 50% in size; note: potency is the fitted concentration of half-maximal effect)
# Procedure, shortened: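 Cells, HeLa ESRE-bla; density, 1,500/well; dosing, 5 hr at 37 C, 5% CO2; readout, CellTiter-Glo luminescence after 30 min RT.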
# [4] = qHTS assay to identify small molecule antagonists of the retinoid-related orphan receptor gamma (ROR-gamma) signaling pathway - cell viability counter screen (AID 1159520); note: nearly all actives have a fitted effect of over 50% in size; note: potency is the fitted concentration of half-maximal effect
# Procedure, shortened: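 Cytotoxicity was read from cellular ATP (CellTiter-Glo luminescence) after 16 hr at 37 C with 1 uM doxycycline induction. The inducer was added 2 hr after compound transfer to Tet-on ROR gamma CHO cells.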
# [5] = qHTS assay to identify small molecule agonists of the AP-1 signaling pathway - cell viability counter screen (AID 1159525; calls by dose curve; note: nearly all actives have a fitted effect of over 55% in size; note: potency is the fitted concentration of half-maximal effect)
# Procedure, shortened: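 Luminescent ATP readout (Cell Titer Glo, 30 min RT), normalised to DMSO and tetra n-octyl ammonium bromide controls. Cells were ME-180 AP-1-bla in 0.5% dialyzed FBS Opti-MEM, with a 5 h, 37 °C compound exposure.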
# [6] = qHTS assay to identify small molecule agonists of the RXR signaling pathway - cell viability counter screen (AID 1159529); note: nearly all actives have a fitted effect of over 50% in size; note: potency is the fitted concentration of half-maximal effect
# Procedure, shortened: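 Counter screen: CellTiter-Glo luminescence. Cells: RXR-alpha-UAS-bla HEK 293T. Medium: 2% charcoal-stripped FBS. Treatment: 16 h, 37 C. Reagent incubation: 30 min, RT.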
# [7] = qHTS assay to identify small molecule antagonists of the retinoid acid receptor (RAR) signaling pathway - cell viability counter screen (AID 1159551); note: nearly all actives have a fitted effect of over 35% in size; note: potency is the fitted concentration of half-maximal effect
# Procedure, shortened: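 C3RL4 cells were seeded overnight at 37 C, then treated with compounds plus 1 uM (final) retinol for 6 h at 37 C. Viability was read as ATP by CellTiter-Glo luminescence after 30 min at room temperature.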
# [8] = qHTS assay to identify small molecule antagonists of the retinoic acid receptor (RAR) signaling pathway (AID 1159552; note: nearly all actives have a fitted effect of over 50% in size; note: potency is the fitted concentration of half-maximal effect)
# Procedure, shortened: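 Antagonism of retinol-induced RARE reporter activity was measured in C3RL4 cells. Exposure to compounds and 1 uM final retinol lasted 6 hr at 37 C, with luminescence as endpoint.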
# [9] = qHTS assay to identify small molecule antagonists of the vitamin D receptor (VDR) signaling pathway - cell viability counter screen (AID 743225); note: nearly all actives have a fitted effect of over 50% in size; note: potency is the fitted concentration of half-maximal effect
# Procedure, shortened: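 Same-well multiplex: following 16 h treatment of HEK 293T cells carrying a UAS-driven beta-lactamase reporter with compound and agonist (3 nM final), and a 2 h FRET substrate step, CellTiter-Glo was added and luminescence read after 30 min.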
# [10] = molecular target: Retinoic acid receptor RXR-alpha (Homo sapiens) (UniProt P19793); assay: qHTS assay to identify small molecule agonists of the RXR signaling pathway (AID 1159527; calls by dose curve; note: nearly all actives have a fitted effect of over 35% in size)
# Procedure, shortened: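 Compounds in DMSO were added to RXR-alpha-UAS-bla HEK 293T cells kept in 2% charcoal-stripped serum, and incubated 16 hr at 37 C with 5% CO2. Reporter signal came from a 2 hr B/G FRET substrate step.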
# [11] = qHTS assay to identify small molecule agonists of the AP-1 signaling pathway (AID 1159526; calls by dose curve)
# [12] = qHTS assay to identify small molecule agonists of the retinoic acid receptor (RAR) signaling pathway (AID 1159553)
# Procedure, shortened: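 C3RL4 cells carrying a RARE luciferase reporter were plated overnight at 37 C, then exposed to compounds in DMSO for 6 hr at 37 C and 5% CO2. Luminescence was read 30 min after luciferase reagent addition at room temperature.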
# Sequence of Retinoic acid receptor RXR-alpha (Homo sapiens) (P19793 whole entry, looked up): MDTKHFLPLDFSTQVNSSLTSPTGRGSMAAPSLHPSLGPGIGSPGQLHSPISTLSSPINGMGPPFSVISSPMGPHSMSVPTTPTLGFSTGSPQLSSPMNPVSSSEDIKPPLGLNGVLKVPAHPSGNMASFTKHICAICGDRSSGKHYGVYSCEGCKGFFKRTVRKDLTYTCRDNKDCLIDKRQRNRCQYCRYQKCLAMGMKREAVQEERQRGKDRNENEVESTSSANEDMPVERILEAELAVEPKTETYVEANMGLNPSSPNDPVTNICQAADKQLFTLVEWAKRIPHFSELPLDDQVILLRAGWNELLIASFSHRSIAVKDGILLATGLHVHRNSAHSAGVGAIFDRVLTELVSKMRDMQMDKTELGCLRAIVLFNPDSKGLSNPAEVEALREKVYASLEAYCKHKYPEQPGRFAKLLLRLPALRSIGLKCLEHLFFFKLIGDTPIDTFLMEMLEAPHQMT
Structure (SMILES),Potency [1],Potency [2],Potency [3],Potency [4],Potency [5],Potency [6],Potency [7],Potency [8],Potency [9],Potency [10],Potency [11],Potency [12]
C[C@@H](NCCCc1cccc(C(F)(F)F)c1)c1cccc2ccccc12,29.8 µM (active),23.9 µM (active),23.9 µM (active),29.8 µM (active),23.9 µM (active),16.9 µM (active),33.5 µM (active),29.8 µM (active),–,–,–,–
O=[N+]([O-])c1cc([N+](=O)[O-])c2ccc(S(=O)(=O)O)cc2c1O,inactive,inactive,inactive,inactive,inactive,inactive,inactive,–,–,–,–,–
O=c1cccccc1O,–,inactive,inactive,inactive,inactive,inactive,inactive,inactive,inactive,inactive,–,–
CN(C)CCCOC1(Cc2ccccc2)CCCCCC1,–,inactive,inactive,inactive,inactive,–,inactive,inactive,–,–,–,–
CCCCCCCCCCn1cc[n+](CCCCCCCCCC)c1C,15.5 µM (active),55 µM (active),34.7 µM (active),19.4 µM (active),39 µM (active),6.93 µM (active),61.2 µM (active),–,6.93 µM (active),–,–,–
CN1CCC(Nc2ncc3ncnc(Nc4ccc(F)c(Cl)c4)c3n2)CC1,–,inactive,inactive,inactive,inactive,–,inactive,–,21.3 µM (active),–,–,–
CC(C)OC(=O)c1cc2c(OCC(O)CNC(C)(C)C)cccc2[nH]1 (centres undefined),inactive,inactive,inactive,inactive,inactive,inactive,inactive,–,–,–,inactive,inactive
CC(C)n1nc(-c2cc3cc(O)ccc3[nH]2)c2c(N)ncnc21,15 µM (active),inactive,9.52 µM (active),2.98 µM (active),–,–,–,–,–,–,inactive,–
Clc1ccc2n[nH]nc2c1,inactive,inactive,inactive,inactive,inactive,inactive,inactive,–,inactive,–,–,–
Cc1cccc(S(=O)(=O)O)c1C,inactive,inactive,inactive,inactive,inactive,inactive,inactive,–,inactive,–,inactive,inactive
Cc1c(C)c2c(c(C)c1O)CCC(C)(COc1ccc(CC3SC(=O)NC3=O)cc1)O2 (centres undefined),inactive,inactive,inactive,inactive,inactive,inactive,inactive,–,inactive,–,inactive,–
Cn1cc(C(=O)[C@@H]2CCc3nc[nH]c3C2)c2ccccc21,inactive,inactive,inactive,inactive,inactive,–,inactive,inactive,inactive,–,–,inactive
